The values that follow come from the supplement of paper PMC11417369.

± gives the standard deviation of the averaged measurements. The full ranking holds about 25,000 sequences; the median of “ln(normalized median fluorescence intensity)” is about 8.6, and the highest 2% start at about 10. This is one part of a sample in which the highest values are shown more often than they occur.

This experiment deals with PfAP2-EXP AP2 domain (GST-tagged). Briefly: gcPBM binding intensity (ln(normalized median fluorescence intensity)); higher = stronger DNA binding. An outline of the steps: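 After 1 h on an Agilent 4 × 180k array of primer-extended double-stranded 36-bp intergenic genomic probes and negative controls, bound GST-tagged P. falciparum DNA-binding domains were detected with Alexa488 anti-GST antibody and scanned at 488 nm. The domains had been expressed in E. coli, and binding took place in 1× PBS with 1% milk, 0.2 mg/ml BSA, 0.5% salmon testes DNA and 0.03% Triton X-100. Binding intensity is the highest Masliner-normalised natural-log median intensity across replicate spots of either probe orientation.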
In the case of “ATGAATATAATAAAGAAACACACGTATACATAATGA [CACACA_site1355]”, the “gcPBM binding intensity (ln)” value was found to be 8.8 ± 0.54.
The result for “GAGAAATGGGGACACACACACATATTATATATATAT [CACACA_site4943]” reads 9.71 ± 0.2; that for “ATAGAACTGAATAAATCTATAAATAAATATATATAT [GTGCAC_negctrl_site604]”, 9.16 ± 0.23.
Take “AAAATATATTAAGGCACACACATACAGATATATATA [CACACA_site5951]”: the “gcPBM binding intensity (ln)” value is 8.9 ± 0.37.
Regarding “ACACATATATATTATTATTATATAATATATATATAT [CACACA_negctrl_site1545]”, the “gcPBM binding intensity (ln)” value stood at 9.21 ± 0.15.
The result for “TTTATATAGAAACACACACACAAAAAAAAAAAAAAA [CACACA_site2646]” reads 8.24 ± 0.52; that for “ATATATTATATAAAGTGTACAAAAAAAATATATAAA [XGTACX_site8065]”, 8.91 ± 0.41; that for “TAATATTATATTATATGTACATAACAAATTATATTT [XGTACX_site4296]”, 8.6 ± 0.21.
In the case of “CCCACTAAAAAACACACACACACACCCATATATATA [CACACA_site6140]” it was 8.98 ± 0.31.
The result for “AATATAATATACATATGTACATATATATATATATAT [XGTACX_site8218]” reads 10 ± 0.32; that for TTTAAGCGTTCACTGCTGCACTTTTATGTTGTGACC, 8.71 ± 0.51; that for TAAAATTAATTTCTGTTGCACTTATTATTAATTAAC, 8.84 ± 0.4.
Regarding CAATTATTGTAATGCATGCACTGAATATAAAAAGAA, the “gcPBM binding intensity (ln)” value amounted to 10.3 ± 0.23.
In the case of “CCAACATATATTATCACACACATATATATATATATA [CACACA_site2016]” it was 10.2 ± 0.22; in that of “CATATAATAAATAATACACACATATTGTAAATATAT [CACACA_site5734]”, 8.43 ± 0.44.
The result for “TAAAAAAAAAAAATGTGTACATATTATATATATCTT [XGTACX_site2615]” reads 8.22 ± 0.3.
Take “TATATATATATATTATGTACTCATTTATTATCTTTT [XGTACX_site8051]”: the “gcPBM binding intensity (ln)” value was 9.97 ± 0.13.
“ATAATCTGACAAATGTGTACACATATATATATATAT [XGTACX_site2379]”: the “gcPBM binding intensity (ln)” value is 10.3 ± 0.34.
The result for “ATTCATAAAAAGAGGTGTACATTAATATAATATATA [XGTACX_site8283]” reads 8.62 ± 0.35; that for “TTTAATAAATAAATAAATAAAATATATTAAAAACCA [CACACA_negctrl_site80]”, 8.38 ± 0.36; that for “TATATTTTACTCTTCACACATATACTCAATTTATAT [CACACA_site5357]”, 8.94 ± 0.31.
In the case of “AAAATGTACTTTTTCTAAAGAGTAATGATGCTTGAT [CACACA_negctrl_site1124]” it was 8.52 ± 0.45.
The result for “TTCTAATATTTTTGCACACTAAACAATAAATTTCCT [CACACA_site3944]” reads 8.885 ± 0.078; that for “TCAATTTTACTTGTTTGTACATAAAATAATAAGGTT [XGTACX_site3732]”, 8.44 ± 0.47; that for “AATGAAAGGATGCTGTGTACATATATATATATATAT [XGTACX_site7901]”, 10.2 ± 0.49.
Turning to “AATATTTTTTTTTAAACATGCATATTTGCATTACCC [TGCATGCA_site437]”, the “gcPBM binding intensity (ln)” value was 8.58 ± 0.41.
In the case of “GTATATATGTATATGTGTACACATATTCTTAACTCA [XGTACX_site309]” it was 8.88 ± 0.33; in that of “AAAAAAAAAAAAAAAAGGGGGGGAGGGATTGAAAAA [CACACA_negctrl_site193]”, 10.22 ± 0.042.
In the case of “TGAACAATATATAATAGTACATATTTATTTTTTTCT [XGTACX_site4256]” it was 8.13 ± 0.2; in that of “CTTAAATCTACTATTTGTACATATTTTATTATTAAA [XGTACX_site6151]”, 8.58 ± 0.37.
In the case of “AAAAAAAAAAAGCACACACACATATGCGTATATATA [CACACA_site954]” it was 8.49 ± 0.57.
Regarding “TAAAGTTTTTTTTTAACACACACATAATAAAATAAA [CACACA_site8042]”, the “gcPBM binding intensity (ln)” value is 8.46 ± 0.51.
The result for “TTCATAATAAAAAGGTGTACATATATATATATATAT [XGTACX_site2829]” reads 10.34 ± 0.085.
For “GTAAGAAACAGACACACACACATATAAATATAAATA [CACACA_site6515]”, the “gcPBM binding intensity (ln)” value is 8.77 ± 0.64.
Turning to “ATAAATATAAATATATGTACATATATATATATATAT [XGTACX_site7433]”, the “gcPBM binding intensity (ln)” value was determined as 10.2 ± 0.15.
As to “TAAAAAAAAAAAAAAAGTACACACATACATATAAAT [XGTACX_site3752]”, the “gcPBM binding intensity (ln)” value was 8.61 ± 0.44.
In the case of “TATATATAGAAACACACACACATATATATATATATT [CACACA_site4115]” it was 8.7 ± 0.37.
Regarding “TATAATAATAATTATACATGCATGAATATTTATATG [TGCATGCA_site811]”, the “gcPBM binding intensity (ln)” value is 8.86 ± 0.16.
The result for “AATGTGATAATATACACACACGCATATATATATATA [CACACA_site323]” reads 10.2 ± 0.2; that for “AAAAAAATCACATAATATACTTTATTTTATTTTGTA [GTGCAC_negctrl_site562]”, 7.89 ± 0.33.
The result for “ATATATATATATATAACACACGTGTATATATATGTA [CACACA_site3644]” reads 10.2 ± 0.23.
In the case of “AAAAAATGGATGATCACACACTTCATAAAAATTGCA [CACACA_site5256]” it was 8.46 ± 0.49; in that of “TATATAAATATAATATGTACATATAATATGTATATA [XGTACX_site8120]”, 8.36 ± 0.26.
For the sequence “TATATATATATATATGTACACACATATATACCTTTC [CACACA_site8854]”, the “gcPBM binding intensity (ln)” value is 10.2 ± 0.26.
On to “AAAAAAAAAAAAAAAACACACATGTATACTAGAATA [CACACA_site7108]”, for which the “gcPBM binding intensity (ln)” value is 8.67 ± 0.31.
